High-throughput results from PubChem BioAssay.
hgDAF-12 ag – agonists of H. glycines DAF-12 nuclear receptor. HEK293 GAL4-hgDAF12 UAS-luciferase reporter, agonist luminescence; normalized to butyrate control. activation, % at 6.8 µM. 370,000 tested, 1.8% active;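 active means activation above a cutoff set at the mean of all screened compounds plus 3 SD, cut at about 10% in these data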;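 further: 0% = DMSO wells and 100% = sodium butyrate wells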
DAX1 inh-1 – blocks DAX1 repression of SF-1 activated StAR promoter; 370,000 tested, 1.1% active; HEK293T StAR-luciferase reporter, SF-1/DAX-1 repression relief; inhibition, % at 6.8 µM;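 active means inhibition above the mean over all tested compounds plus 3 SD, cut at about 3.6% in these data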;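 further: 0% = DAX-1 cells with DMSO and 100% = cells lacking DAX-1 with DMSO; higher inhibition means more luminescence from relief of DAX-1 repression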
AHR act – human AHR activation; AHR-responsive luciferase reporter cells, luminescence; AID 2796; 320,000 tested, 2.5% active; P35869; activation, % at 5 µM; in the data active means activation above about 47%;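 further: 0% = vehicle wells and 100% = reference agonist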
DAX1 inh-2 – inhibits human nuclear receptor DAX1 | P51843 | HEK293 Gal4-DAX1 luciferase reporter, luminescence | inhibition, % at 6.75 µM | 340,000 tested, 0.99% active | AID 504766;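 active means inhibition above the mean over all tested compounds plus 3 SD, cut at about 4.2% in these data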;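 further: 0% = DAX1-transfected cells with DMSO and 100% = empty-vector control cells with DMSO; inhibition shows as a rise in luminescence from relieved DAX1 repression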
Target sequence (P51843 207-470 limits assumed): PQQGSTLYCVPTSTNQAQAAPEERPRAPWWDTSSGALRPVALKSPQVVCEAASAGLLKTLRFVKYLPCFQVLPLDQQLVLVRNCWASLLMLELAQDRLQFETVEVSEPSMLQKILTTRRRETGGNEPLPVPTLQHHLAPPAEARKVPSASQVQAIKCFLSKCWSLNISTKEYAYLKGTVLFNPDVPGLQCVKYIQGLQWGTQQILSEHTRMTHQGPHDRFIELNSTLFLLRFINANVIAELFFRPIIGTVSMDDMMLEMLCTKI
hcDAF-12 act – activates DAF-12 receptor from parasite H. contortus | 370,000 tested, 1.4% active | activation, % at 6.8 µM | AID 652067 | HEK293 hcDAF-12 lit1-tk-luc reporter, luminescence; 0% DMSO, 100% Δ7-dafachronic acid;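 active means activation above the mean of all tested compounds plus 3 SD, cut at about 5.5% in these data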;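 further: 100% = response to 3 µM Δ7-dafachronic acid high control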
ssDAF12 agonist – activates DAF-12 receptor from parasite S. stercoralis; HEK293 ssDAF-12/GRIP1 lit1-tk-luc reporter, luminescence; % of 3 µM dafachronic acid response; activation, % at 6.8 µM; 370,000 tested, 1% active; AID 652126;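 active means activation above the mean over all tested compounds plus 3 SD, cut at about 0.9% in these data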;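 further: 0% = DMSO-only wells and 100% = 3 µM delta7-dafachronic acid wells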
DAX1 conf – NR0B1 (human) inhibition, confirmation | inhibition, % at 6.8 µM | 2,400 tested, 87% active | HEK293T StAR-promoter luciferase reporter, SF-1/DAX-1 repression | AID 652134 | shares compounds with DAX1 inh-1;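 active means inhibition above the average of every tested compound plus 3 SD, cut at about 3.8% in these data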;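 further: 0% = DAX-1 cells with DMSO and 100% = no DAX-1 control cells with DMSO; active compounds raise luminescence by relieving repression of the StAR reporter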
SF1 AF2mut Luc – counter-screen for DAX1 inhibitors: nonselective inhibitors with SF-1 AF2 mutant. shares compounds with DAX1 inh-1. HEK293 StAR-luciferase, luminescence. inhibition, % at 6.8 µM. 2,400 tested, 78% active;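 active means inhibition above the mean of all tested compounds plus 3 SD, cut at about 3% in these data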;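 further: 0% = DAX-1 transfected cells with DMSO and 100% = cells without DAX-1 with DMSO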
LXR ag – counter-screen for hcDAF-12 agonists: agonists of human LXR-beta; shares compounds with hcDAF-12 act; HEK293 Gal4-LXR tk-luc reporter, luminescence, 24 h; normalized: DMSO 0%, positive control 100%; activation, % at 6.8 µM; 3,400 tested, under 10 active; AID 743027;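 active means mean percent activation of the reporter above a cutoff set as the average over tested compounds plus their standard deviation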
Target sequence (P55055 whole entry, looked up, the tested form may be a part): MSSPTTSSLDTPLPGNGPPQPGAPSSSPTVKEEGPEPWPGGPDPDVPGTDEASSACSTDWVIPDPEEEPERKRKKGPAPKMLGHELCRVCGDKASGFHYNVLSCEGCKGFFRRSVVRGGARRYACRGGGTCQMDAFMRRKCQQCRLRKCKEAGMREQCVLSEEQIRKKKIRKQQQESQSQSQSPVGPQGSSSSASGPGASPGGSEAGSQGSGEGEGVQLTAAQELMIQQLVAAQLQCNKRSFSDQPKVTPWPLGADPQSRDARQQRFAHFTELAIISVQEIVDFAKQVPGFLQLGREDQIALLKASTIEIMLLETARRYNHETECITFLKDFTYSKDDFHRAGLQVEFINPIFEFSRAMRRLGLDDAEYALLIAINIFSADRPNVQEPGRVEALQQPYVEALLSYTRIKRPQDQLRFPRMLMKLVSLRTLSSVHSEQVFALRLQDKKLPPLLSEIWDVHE
hcDAF12 conf – hcDAF-12 agonism, confirmation assay; shares compounds with hcDAF-12 act; HEK293 hcDAF-12 lit1-tk-luc reporter, luminescence; % of Δ7-dafachronic acid response; activation, % at 6.8 µM; 3,400 tested, 61% active;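 active means mean activation across triplicate tests above the threshold derived from the earlier primary screen, cut at about 5.5% in these data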;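 further: 0% = DMSO only wells and 100% = 3 µM Δ7-dafachronic acid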
hgDAF12 ag – hgDAF-12 agonism, confirmation assay; shares compounds with hgDAF-12 ag; HEK293 GAL4-hgDAF12 luciferase reporter, agonist mode; percent of butyrate response; activation, % at 6.8 µM; 3,300 tested, 80% active;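 active means mean activation over triplicate wells above the hit cutoff derived from the earlier primary screen, cut at about 11% in these data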;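 further: 0% = DMSO low control and 100% = 2 mM sodium butyrate high control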
LXR ag 2 – LXR-beta agonism as DAF-12 counter-screen | shares compounds with hgDAF-12 ag | HEK293 Gal4-LXR luciferase reporter, 24 h | activation, % at 6.8 µM | 3,300 tested, under 10 active;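 active means mean activation of the triplicate above a set limit carried over from the primary screen, none filed active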
* marks the source's active call; other numbers are inactive results; . = no result given. Compounds with a hit are over-represented: about 5.7% of the library has one in this group of screens.

SMILES | hgDAF-12 ag | DAX1 inh-1 | AHR act | DAX1 inh-2 | hcDAF-12 act | ssDAF12 agonist | DAX1 conf | SF1 AF2mut Luc | hgDAF12 ag | LXR ag 2 | others
Cc1cnnc2c1-c1no[n+]([O-])c1CC2 | -1 | 0 | 0 | 1 | 3 | 0 | . | . | . | .
CN(C)c1ccc(CNc2nc3ccccc3n2C)cc1 | 15* | 4.8* | . | 2 | 5 | -1 | 8.6* | 6.9* | 17* | 1
COc1ccc2cc3cc(C(=O)N4CCCC(C)C4)oc3nc2c1 (configuration not stated) | 14* | 7.4* | 8 | 1 | 4 | 0 | 12* | 8.9* | 16* | 1
Nc1c(C(=O)Nc2ccc3c(c2)OCCO3)nnn1Cc1ccc(Br)cc1 | 22* | 8.1* | 51* | 2 | 9.4* | 1.3* | 12* | 8.6* | 22* | 1 | LXR ag=1;hcDAF12 conf=6.7*
c1ccc(-c2nc(-c3nccc4ccccc34)oc2-c2ccccc2)cc1 | 18* | 4.8* | 22 | 5.0* | 15* | 3.0* | 4.8* | 2 | 19* | 1 | LXR ag=1;hcDAF12 conf=5.7*
CCc1ccc(CNCCNC(=O)c2ccco2)cc1 | 15* | 5.8* | . | 0 | 2 | 0 | 4.9* | 2.9* | 1 | 0
CC(C)OC(=O)c1cc2ccccc2[nH]1 | 2 | 0 | -4 | -1 | 0 | -2 | . | . | . | .
CC(=O)c1sc(NC(=O)c2ccccc2F)nc1C | 14* | 5.4* | 0 | 0 | 5 | 0 | 13* | 6.4* | 14* | 1
CCOC(=O)c1ccc(NC(=S)N(CCCN2CCCC2)Cc2ccco2)cc1 | 6 | 2 | 0 | 0 | -1 | -1 | . | . | . | .
COc1ccc(CNC(=O)c2ccc(C(C)C)cc2)cc1 | 18* | 6.8* | 20 | 2 | 4 | -1 | 7.6* | 5.7* | 15* | 1
O=C(Nc1ccc(F)cc1)/C(Cl)=C/c1ccccc1 | 25* | 4.6* | 7 | 9.9* | 5 | 2.2* | 13* | 10* | 20* | 1
COc1ccc(CCc2ccc3ccccc3n2)cc1 | 14* | 5.7* | . | 2 | 3 | 0 | 13* | 6.8* | 12* | 1
COc1cc(C(=O)O)nc2ccccc12 | -2 | 0 | -2 | 1 | -1 | -1 | . | . | . | .
C=CCn1c(C)cc(C(=O)CN2NS(=O)(=O)c3ccccc3C2=O)c1C | 15* | 3 | 22 | 5.4* | 8.8* | 1.8* | . | . | 5 | 0 | LXR ag=0;hcDAF12 conf=5.8*
COc1ccc(-c2nc3ccccc3s2)cc1NC(C)=O | 19* | 8.9* | 57* | 2 | 9.6* | 0 | 8.2* | 4.0* | 16* | 1 | LXR ag=1;hcDAF12 conf=7.8*
O=C(c1ccccc1)c1coc(-c2ccccc2)c1 | 14* | 7.5* | . | 2 | 5 | 1 | 14* | 5.0* | 21* | 1
COc1cc(CNC(=O)C2CC(O)CN2C(=O)Nc2ccccc2)cc(OC)c1OC (configuration not stated) | -1 | 0 | . | 0 | 1 | -1 | . | . | . | .
CC(=O)c1c(C)oc2c1cc(NS(=O)(=O)c1ccc(C(=O)O)cc1)c1ccccc12 | 1 | 0 | 39 | 3 | -1 | -1 | . | . | . | .
O=C(Cn1cnc2ccccc21)N/N=C/c1ccccc1 | 3 | 1 | 9 | 0 | -1 | 0 | . | . | . | .
Cn1c(/N=C(\N)c2ccccc2)nc2ccccc21 | 21* | 8.4* | . | 4.5* | 14* | 1.7* | 13* | 9.9* | 20* | 1 | LXR ag=1;hcDAF12 conf=17*
COc1cc([N+](=O)[O-])c(N2CCOCC2)c([N+](=O)[O-])c1OC | -1 | 0 | 1 | 1 | -1 | -1 | . | . | . | .
Cc1csc(SCC(=O)Nc2nccs2)n1 | 1 | 1 | 10 | 1 | 1 | 0 | . | . | . | .
CC(=O)NN1CCc2cc3ccc(C)cc3nc21 | -2 | 1 | 9 | 1 | 3 | -1 | . | . | . | .
CCOC(=O)c1nnn(-c2nonc2N)c1-c1ccc(Br)cc1 | -2 | 0 | 2 | 0 | -2 | -1 | . | . | . | .
COc1ccc(-c2ccc3ccccc3n2)cc1 | 24* | 12* | 23 | -1 | 9.6* | 1 | 20* | 8.7* | 17* | 1 | LXR ag=2;hcDAF12 conf=11*
SMILES | hgDAF-12 ag | DAX1 inh-1 | AHR act | DAX1 inh-2 | hcDAF-12 act | ssDAF12 agonist | DAX1 conf | SF1 AF2mut Luc | hgDAF12 ag | LXR ag 2 | others
Cc1ccccc1Cn1c(C)c(C(=O)NCc2cccc(Cl)c2)sc1=O | -3 | 0 | . | . | -1 | -1 | . | . | . | .
COc1ccc(-c2nc3cc(C)c(Br)c(C)n3c2Cc2ccc(C)cc2)cc1OC | 5 | -1 | . | . | 0 | -1 | . | . | . | .
CCOCCCN(CCC#N)S(=O)(=O)c1ccc(S(=O)(=O)N2CCCC2)cc1 | -1 | 1 | 4 | 3 | -1 | -2 | . | . | . | .
Cc1ccc(NC(=O)/C(Cl)=C\c2ccccc2)cc1 | 17* | 6.5* | -6 | 0 | 6.4* | 1.6* | 18* | 8.1* | 21* | 1
O=C(c1ccc([N+](=O)[O-])o1)N1CCc2ccccc21 | -1 | -1 | 2 | 1 | 0 | 0 | . | . | . | .
Cc1c(C(=O)OC2CCC(C)CC2)[nH]c2c1C(=O)CCC2 (configuration not stated) | 15* | 7.3* | -4 | 5.8* | 4 | 0 | 15* | 5.9* | 21* | 1
c1csc(-c2nnc(-c3ccc(N4CCOCC4)cc3)o2)c1 | 15* | 5.1* | 3 | -1 | 5.8* | 1 | 14* | 6.2* | 19* | 1
Cc1ccc(NC(=S)N2CCC(c3ccccc3)C2)c(Cl)c1 (configuration not stated) | 19* | 5.1* | 1 | 0 | 5 | 1.1* | 11* | 4.8* | 13* | 1
C[C@@H](CO)NC(=O)c1ccc2c3n(nc2c1)-c1ccc(Cl)cc1CO3 | 7 | 3 | -7 | 1 | 2 | 0 | . | . | . | .
O=C(Nc1ccc2c(c1)OCO2)c1cnc(Cl)c(Cl)c1 | 21* | 5.6* | . | 3 | 6.3* | 1.8* | 8.1* | 6.5* | 16* | 1
Cc1ccc(S(=O)(=O)Nc2nc3ccccc3s2)cc1 | 2 | 0 | 8 | 0 | 3 | 0 | . | . | . | .
